# Methyltransferases: Primary Screen for Target Class Profiling of Small Molecule Inhibitors of Methyltransferases; purified enzyme, MTase-Glo SAH luminescence; active compounds read low; calls only at 40 µM; 25,000 tested, 3.9% active; AID 1745853, 2022; call rule not given here
#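 Each enzyme was assayed with SAM and its substrate. SAH formation detected by MTase-Glo luminescence; single-point 40 uM screen[…].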
# * hit, by the source's call; i = inactive; + = active, no number; ! = not active in a repeat. The sample as a whole holds a higher share of hits than the screen did. % is set by controls: 0 for no effect and ±100 for the full control effect.
SMILES,Methyltransferases
O=C(CCc1nnc2n(CCc3ccccc3)c(=O)c3ccccc3n12)NCCc1ccccc1,i
Cc1cccc(NC(=O)N2CCn3cccc3C2C(C)C)c1C (stereo not drawn),i
Oc1ccc2ccccc2c1SSc1c(O)ccc2ccccc12,+
CC(=O)N1CCC(C(=O)N2CCCC(c3nc4ncccc4[nH]3)C2)CC1 (stereo not drawn),i
CCCCN1C(=O)c2cc3c(OC)ccc(OC)c3n2CC1(C)C(=O)NC1CCCC1 (stereo not drawn),i
CCCSCCCNC(=O)c1cc2n(n1)CC(C)(C(=O)NC1CCCCCC1)N(C)C2=O (stereo not drawn),i
CC1(C(=O)NC2CCCCCC2)Cn2c(cc3sccc32)C(=O)N1Cc1cccnc1 (stereo not drawn),i
COc1cc(C2Oc3c(OC)cc(CCCO)cc3C2CO)ccc1O (stereo not drawn),+
CCCn1c(=O)c2ccc(C(=O)NC(C)CC)cc2n2c(=O)n(CC(=O)NC3CCCC3)nc12 (stereo not drawn),i
CCc1csc(CNc2cc(C3CC(O)C3)nc(N)n2)n1 (stereo not drawn),i
COc1ccc(-c2n[nH]n3c2nc(=O)c2ccc(C(=O)NCc4ccccc4Cl)cc23)cc1,i
COc1cccc(CN2C(=O)c3cc4sccc4n3CC2(C)C(=O)NC2CCCC2)c1 (stereo not drawn),i
COc1ccc(CCNc2nc3c(S(=O)(=O)c4ccccc4)nnn3c3ccc(Cl)cc23)cc1OC,i
CCc1ccc(-c2cc3n(n2)CC(C)(C(=O)NC2CCCCCC2)N(CC)C3=O)cc1 (stereo not drawn),i
CC(C)CCNC(=O)C1(C)Cn2c(cc3ccccc32)C(=O)N1c1cccc(Cl)c1 (stereo not drawn),i
CC(C)CNC(=O)c1ccc2c(=O)n(Cc3ccccc3)c3n[nH]c(=O)n3c2c1,i
Nc1ncnc2c1nc(N)n2[C@@H]1O[C@H](CO)[C@@H](O)[C@H]1O,i
CCOc1cc2ncc(C#N)c(Nc3ccc(F)c(Cl)c3)c2cc1NC(=O)/C=C/CN(C)C,+
CC(C)CCNC(=O)C1(C)Cn2nc(C(=O)NCCN3CCCC3)cc2C(=O)N1C (stereo not drawn),i
COc1ccc(Cl)cc1NC(=O)N1CCn2c(C)ccc2C1C(C)C (stereo not drawn),i
Cn1c(=O)n(C)c2cc(S(=O)(=O)Nc3ccc(N4CCOCC4)cc3)c(Cl)cc21,i
O=c1[nH]ccc2nc(-c3ccc(CN4CCC(c5nc(-c6ccccn6)n[nH]5)CC4)cc3)c(-c3ccccc3)cc12,+
CN(CC(=O)N(Cc1ccc(C2CCCCC2)cc1)c1ccc(C(=O)O)cc1)S(=O)(=O)c1c(F)c(F)c(F)c(F)c1F,+
COc1cc(NC(=O)CSc2nnc3n(CCC(C)C)c(=O)c4ccccc4n23)cc(OC)c1,i
COc1ccccc1CN1C(=O)c2cc(C(C)(C)C)nn2CC1(C)C(=O)NC1CCCCC1 (stereo not drawn),i
SMILES,Methyltransferases
COc1ccccc1CNS(=O)(=O)c1cc2c(cc1Cl)n(C)c(=O)n2C,i
CCCn1c(=O)c2ccccc2n2c(SCC(=O)Nc3cc(OC)cc(OC)c3)nnc12,i
CCCn1c(=O)c2ccc(C(=O)NC(C)C)cc2n2c(=O)n(CC(=O)Nc3ccc(C)c(F)c3)nc12,i
CCCn1c(=O)c2ccc(C(=O)NC(C)C)cc2n2c(=O)[nH]nc12,i
CCCCN(CC)CCN1C(=O)c2ccc(-c3ccco3)n2CC1(C)C(=O)NC1CCCCCCC1 (stereo not drawn),i
O=C1CSc2ccccc2N1Cc1cccc(C(F)(F)F)c1,+
CC(C)Oc1ccc(CN2C(=O)c3cc4occc4n3CC2(C)C(=O)NC2CCCCCCC2)cc1 (stereo not drawn),i
CC(=O)Nc1c2n(c3ccc(F)cc13)CC(C)(C(=O)NCCC(C)C)N(CCc1ccccc1)C2=O (stereo not drawn),i
CC1(C(=O)NC2CCCC2)Cn2c(cc3ccccc32)C(=O)N1CCc1cccs1 (stereo not drawn),i
CC1CCN(S(=O)(=O)c2ccc3c(ccn3CC(=O)NCCc3ccc(Cl)cc3)c2)CC1,i
CNC(=O)c1cc(C2CC2)nc2onc(C3CCCN3C(=O)NC(C)c3ccccc3)c12 (stereo not drawn),i
CC1CCCC(NC(=O)C2(C)Cn3c(cc4sccc43)C(=O)N2Cc2ccc(F)cc2)C1C (stereo not drawn),i
Cc1ccc(CNC(=O)CCn2ccc3cc(S(=O)(=O)N4CCC(C)CC4)ccc32)cc1,i
Cc1ccc(CN2CC[C@H](c3nc4ccc(C)cc4[nH]3)C2)cc1,i
Cc1ccc(NC(=O)Cn2nc3n(C)c(=O)c4ccc(C(=O)NC(C)C)cc4n3c2=O)cc1,i
CC(C)CCn1c(=O)c2ccc(C(=O)NCC(C)C)cc2n2c(=O)n(Cc3cccc(Cl)c3)nc12,i

# Source: PubChem BioAssay
